PubChem BioAssay (NCATS)
Records with an inconclusive call do not appear. Activity calls are given as the source filed them. Calls come from the whole dose curve; as a rule, active = well fitted curve in the direction sought with a large enough effect; inconclusive = small, poorly fitted or top-dose-only effect, or another doubt; inactive = no such curve, though single readings can be large; an effect the other way counts as inactive or inconclusive.

Tests used:
[1] = target: Aldehyde dehydrogenase, mitochondrial (Homo sapiens) (UniProt P05091); assay: qHTS for Inhibitors of the Aldehyde Dehydrogenase Family (ALDH2) Primary screen (AID 2061308); conditions: ALDH2 enzyme inhibition qHTS, 1536-well; series mostly up to 56 µM;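 note: plate controls were vehicle for no effect and reference inhibitor for full effect; nearly all actives have a fitted effect of over 55% in size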
[2] = target: Retinaldehyde dehydrogenase 3 (Homo sapiens) (UniProt P47895); assay: qHTS for Inhibitors of the Aldehyde Dehydrogenase Family (ALDH1A3) Primary screen (AID 2061315); conditions: ALDH inhibition qHTS; series mostly up to 56 µM;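 note: plate controls were DMSO vehicle for no effect and reference inhibitor for full effect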
[3] = BET inhibitor-based combinations targeting novel dependencies in MECOM-rearranged (r) AML: SET-2 cell line (AID 2202231); conditions: SET-2 AML cells viability, CellTiter-Glo luminescence, 48 h; viability: active compounds read low, concentration not given here; note: nearly all actives have a fitted effect of over 35% in size; note: potency is the fitted concentration of half-maximal effect;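 for viability: plate controls were DMSO treated cells for no effect and wells without cells for full effect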
Outline: (§1)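 AML cell lines seeded at 500 cells/well, treated with 11-point dose curves for 48 h. Viability by CellTiter-Glo luminescence, normalised to DMSO and empty wells; activity expressed as AUC and per-cell-line Z-transformed AUC.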

[4] = BET inhibitor-based combinations targeting novel dependencies in MECOM-rearranged (r) AML: MV-4-11 cell line (AID 2202233); conditions: MV-4-11 AML viability, CellTiter-Glo luminescence, 48 h; series mostly up to 46 µM; note: nearly all actives have a fitted effect of over 45% in size; note: potency is the fitted concentration of half-maximal effect
Outline: (§2)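 Cells at 500/well were exposed for 48 hr to MIPE v5.0 drugs as 11-point dose curves. Viability was read by CellTiter-Glo luminescence and normalized to DMSO and empty-well controls. Activity was expressed as AUC and per-cell-line Z-AUC.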

[5] = BET inhibitor-based combinations targeting novel dependencies in MECOM-rearranged (r) AML: HNT-34 cell line (AID 2202234); conditions: HNT-34 AML viability, CellTiter-Glo luminescence, 48 h; series mostly up to 46 µM; note: nearly all actives have a fitted effect of over 35% in size; note: potency is the fitted concentration of half-maximal effect
Outline: as §2

[6] = BET inhibitor-based combinations targeting novel dependencies in MECOM-rearranged (r) AML: AML-191 cell line (AID 2202236; note: nearly all actives have a fitted effect of over 35% in size; note: potency is the fitted concentration of half-maximal effect); conditions: AML-191 viability, CellTiter-Glo luminescence, 48 h; series mostly up to 46 µM
Outline: as §1

[7] = BET inhibitor-based combinations targeting novel dependencies in MECOM-rearranged (r) AML: AML-194 cell line (AID 2202237; note: nearly all actives have a fitted effect of over 40% in size; note: potency is the fitted concentration of half-maximal effect); conditions: AML-194 (MECOM-r AML) viability, CellTiter-Glo, 48 h; series mostly up to 46 µM
Outline: as §1

[8] = BET inhibitor-based combinations targeting novel dependencies in MECOM-rearranged (r) AML: OCI-AML3 cell line (AID 2202232); conditions: CellTiter-Glo luminescence, 48 h; Potency: OCI-AML3 viability; series mostly up to 46 µM;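 note: plate controls were DMSO vehicle wells for no effect and wells without cells for full effect; nearly all actives have a fitted effect of over 35% in size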
Outline: as §1

[9] = BET inhibitor-based combinations targeting novel dependencies in MECOM-rearranged (r) AML: UCSD-AML1 cell line (AID 2202235); conditions: UCSD-AML1 AML cells viability, CellTiter-Glo, 48 h; series mostly up to 46 µM; note: nearly all actives have a fitted effect of over 40% in size; note: potency is the fitted concentration of half-maximal effect
Outline: as §2

[10] = target: Retinal dehydrogenase 2 (Homo sapiens) (UniProt O94788); assay: qHTS for Inhibitors of the Aldehyde Dehydrogenase Family (ALDH1A2) Confirmation screens (AID 2061314); conditions: ALDH1A2 enzyme inhibition qHTS confirmation; series mostly up to 45.9 µM; note: potency is the fitted concentration of half-maximal effect; nearly all actives have a fitted effect of over 65% in size
[11] = target: Aldehyde dehydrogenase 1A1 (Homo sapiens) (UniProt P00352); assay: qHTS for Inhibitors of the Aldehyde Dehydrogenase Family (ALDH1A1) Confirmatory screens (AID 2061316); conditions: ALDH inhibition qHTS; series mostly up to 47.3 µM; note: potency is the fitted concentration of half-maximal effect; nearly all actives have a fitted effect of over 65% in size

CC(=O)OC[C@]12[C@H](OC(C)=O)C(=O)[C@@H]3[C@@H](OC(C)=O)[C@@]14O[C@@]3(C)COC(=O)c1cccnc1[C@@H](C)[C@H](C)C(=O)O[C@@H]([C@H](OC(C)=O)[C@@H]2OC(C)=O)[C@]4(C)O
inactive: Potency [1] | Potency [2]

c1cc(N[C@@H]2CCNC2)nc(-c2cnc3ccc(-c4cn[nH]c4)cn23)c1
inactive: Potency [1] | Potency [2] | viability [3] 88.2%
active: Potency [4] 0.0132 µM | Potency [5] 4.17 µM | Potency [6] 16.6 µM | Potency [7] 18.6 µM

O=C(NCC1CN(c2ccc(N3CCOCC3=O)cc2)C(=O)O1)c1ccc(Cl)s1 (stereo unspecified)
inactive: Potency [1] | Potency [2] | Potency [8] | Potency [4] | Potency [9] | Potency [7]
active: Potency [5] 23.5 µM

O=C(O)c1ccc(-n2cccc2/C=C2\SC(=O)N(Cc3ccc(Cl)cc3)C2=O)cc1
inactive: Potency [2]
active: Potency [10] 17.8 µM | Potency [11] 4 µM

Cc1c(F)cc(C(=O)NC2CC2)cc1-c1c(F)cn2c(C(C)(C)C)nnc2c1F
inactive: Potency [1] | Potency [2] | viability [3] 104% | Potency [8] | Potency [5] | Potency [9] | Potency [6] | Potency [7]

CCCNC(=O)Nc1ccc(Oc2ncnc3cc(OC)c(OC)cc23)cc1Cl
inactive: Potency [1] | Potency [2] | viability [3] 92.8% | Potency [8] | Potency [5] | Potency [9] | Potency [6]

CC(O)C1NC(=O)C2CCCN2C1=O (stereo unspecified)
inactive: Potency [1] | Potency [2]

COc1cc(N2CCC(N3CCN(C)CC3)CC2)ccc1Nc1ncnc(Nc2ccccc2S(=O)(=O)C(C)C)n1
active: Potency [5] 9.34 µM | Potency [6] 18.6 µM | Potency [7] 10.5 µM
inactive: Potency [1] | Potency [2]

Nc1ncnc2c1C(=O)N(c1ccc(C3CCC(CC(=O)O)CC3)cc1)CCO2 (stereo unspecified)
inactive: Potency [1] | Potency [2] | viability [3] 105% | Potency [4] | Potency [5] | Potency [9] | Potency [6] | Potency [7]

COCCNCc1ccc(-c2cc3nccc(Oc4ccc(NC(=O)C5(C(=O)Nc6ccc(F)cc6)CC5)cc4F)c3s2)nc1
active: Potency [3] 13.2 µM | Potency [5] 2.95 µM | Potency [9] 8.33 µM | Potency [6] 8.33 µM | Potency [7] 5.25 µM
inactive: Potency [1] | Potency [2]

C[C@@H]1CCN(C(=O)N2CCCC2)C[C@@H]1N(C)c1ncnc2[nH]ccc12
inactive: Potency [1] | Potency [2] | Potency [8]
active: Potency [5] 16.6 µM | Potency [9] 0.934 µM
